The record followed here is PubChem BioAssay AID1745845 (National Center for Advancing Translational Sciences (NCATS), 2022).

The campaign covered roughly 360,000 compounds. About 2,600 (0.72%) were called active. About 5% were inconclusive and are not listed. The call rests on the fitted dose curve; in most records, active means well fitted inhibition curve with a large enough effect; inconclusive means small, poorly fitted or top-dose-only effect; inactive means no such curve, though single readings can be large or run the other way. This excerpt belongs to a sample that is enriched for actives.
On the % scale 0 is the no-effect control and ±100 the full control effect; potency means the concentration at half of the fitted maximal effect.

This assay can be described thus: Primary qHTS for Inhibitors of ATXN expression. Further: nearly all actives have a fitted effect of over 55% in size. Conditions: HEK-293 ATXN2-luciferase reporter, luminescence, 24 h; series mostly up to 57 µM; activity change, negative = inhibition: at the top concentration. From the text:
University of Utah School of Medicine, Salt Lake City, Utah
Spinocerebellar ataxia type 2 (SCA2) is a multisystem neurodegenerative disease caused by a dominantly acting mutation leading to expansion of a polyQ domain in the ataxin-2 protein (ATXN2). SCA2 patients develop progressive ataxia and later lose function in other neuronal systems. Prominent parkinsonian signs develop in some patients. Like many neurodegenerative disorders, no symptomatic or disease-modifying treatments are known.
The primary objective of the proposed research is to identify compounds inhibiting ATXN2 expression and to test them for efficacy in SCA2 mouse models. We have developed a cell-based assay paired with an in vivo mouse model using identical luciferase expression constructs. This approach takes advantage of an ATXN2-luciferase transgene, with the luciferase gene flanked by the upstream and downstream portions of the ATXN2 gene. Here we describe a 5-7 dose quantitative high thoroughput screen (qHTS) for compounds lowering ATXN2 expression. We screened the NIH Molecular Libraries Small Molecule Repository (MLSMR) and NCGC's mechanistically annotated (MIPE) and drug repurposing (NPC) collections of compounds for lowering expression of an ATXN2-luciferase reporter in HEK-293 cells. The assay is a multiplexed cell viability assay to ensure target reduction in the absence of cytotoxicity. Secondary qHTS assays included a CMV-luciferase reporter expressed in HEK-293 cells as well as a biochemical assay using recombinant luciferase to detect inhibitors of the reporter enzyme. Compounds that inhibit ATXN2 expression but is not cytotoxic were selected for confirmatory and secondary screens.
PROTOCOL TABLE (as described by Inglese J, Shamu CE and Guy RK. 2007)
SEQUENCE No. (e.g., 1, 2, 3, etc.); […] (e.g., Cells, Incubation, Reagent, etc.); VALUE; DESCRIPTION.
1; Cells; 4 uL; white, solid bottom, 1536-well Greiner assay plate.
2; Incubation; 2 hr; 37 degree C in 5% humidified CO2.
3; Compounds; 23 nL; Kalypsis pintool (Wako USA) equipped with a 1536-well pin head.
4; Incubation; 24 hr; 37 degree C in 5% humidified CO2.
5; Reagent; 1 uL; Gly-Phe-7-Amino-4-trifluoromethylcoumarin.
6; Incubation; 30 min; 37 degree C in 5% humidified CO2.
7; Detection; Fluorescence; ViewLux plate reader (PerkinElmer).
8; Reagent; 3 uL; SteadyGlo luciferase solution (Promega).
9; Incubation; 5 min; room temperature.
10; Detection; Luminescence; ViewLux plate reader (PerkinElmer).
NOTES (numbers refer to Sequence numbers above)
1. S2 cells expressing ATXN2-luciferase reporter were suspended in phenol-red free DMEM and dispensed in assay plates using a Multidrop Combi dispenser (Thermo Fisher Scientific).
2. Assay plates were incubated. Evaporation was prevented by covering assay plates with metal lids containing holes to allow gas diffusion.
3. Compounds were added in a dose response manner with the final concentrations of 57, 11.4, 2.28, 0.46, 0.091, 0.018, 0.0037 uM. Vehicle-only plates, with DMSO being pin-transferred to columns 5-48, were inserted uniformly at the beginning and the end of each library to monitor and record any shifts in assay performance.
5. 125 uM Gly-Phe-7-Amino-4-trifluoromethylcoumarin (MP Biomedicals) working concentration was used at a final concentration of 25 uM.
7. To assess cell viability; the assay plates were read using the ViewLux high-throughput CCD imager (PerkinElmer), wherein single end-point fluorescence measurement was acquired (excitation 405/10; emission 540/25 nm).
8. Detection reagent SteadyGlo Luciferase (Promega) was added to the assay plate.
10. Luminescence is then measured on the ViewLux imager equipped with a clear emission filter using a 2 sec exposure. All screening operations were performed on a fully integrated robotic system (Kalypsys) containing one RX-130 and two RX-90 anthropomorphic robotic arms (Staubli).
[…]
On to `COc1cc(C(=O)N2Cc3ccc(Br)cc3-n3nncc3C2)cc(OC)c1OC`, for which the “activity change, negative = inhibition” value is 7.09% (inactive).

As to `COC(=O)C1=C(c2ccc(OCc3ccccc3)cc2)C[C@@H]2CC[C@H]1N2C(=O)NCc1ccc(Cl)cc1`, the “activity change, negative = inhibition” value is -22.2% (inactive).

Regarding `O=c1[nH]c2ccccc2n1C1CCN(C(c2ccnc3ccccc23)c2nnnn2Cc2ccccc2)CC1` (stereo not given), the “activity change, negative = inhibition” value is 0% (inactive).

`O=C(NCC1=C(c2ccc3ccccc3c2)C[C@@H]2CC[C@H]1N2Cc1ccco1)c1cccs1`: the “activity change, negative = inhibition” value was -20.2% (inactive).

As to `CCCOC(=O)c1cncn1C(C)c1ccccc1` (stereo not given), the “activity change, negative = inhibition” value is 9.45% (inactive).

`NCCc1ccc(S(=O)(=O)F)cc1`: the “activity change, negative = inhibition” value is 1.91% (inactive).

With `CC1N=C(N)OC1c1ccccc1` (stereo not given), the “activity change, negative = inhibition” value is 7.78% [at 116 µM] (inactive).

For the compound `CSCCC(c1nnnn1C(C)(C)C)N1CCC(n2c(=O)[nH]c3ccccc32)CC1` (stereo not given), the “activity change, negative = inhibition” value is -18.6% (inactive).

For the compound `O=C1NC(=O)N(CCc2ccc(F)cc2)C(=O)/C1=C/C=C/c1ccccc1`, the Potency is 10 µM (active).

In the case of `CCC(C)(O)C(=O)OC1C(=O)OC2CC3C(C)=CC(=O)C(O)C3(C)C3C4(O)OCC23C1C(C)C4O` (stereo not given), the Potency was 0.168 µM (active).

For `CCOC(=O)[C@]12Cc3cc(OC)ccc3[C@H]1N(C(C)C)C(=O)c1ccccc12`, the Potency is 17.8 µM (active).

As for `COc1cccc(C(c2nnnn2-c2ccc3c(c2)OCCO3)N2CCC3(CC2)C(=O)NCN3c2ccccc2)c1OC` (stereo not given), the “activity change, negative = inhibition” value is -36.2% (inactive).

Regarding `CC[N+]1(CCOC(=O)C(O)(c2ccccc2)c2ccccc2)CCCCC1`, the “activity change, negative = inhibition” value was 25.5% (inactive).

Turning to `CO[C@]12CC[C@@]3(C[C@@H]1[C@](C)(O)C(C)(C)C)[C@@H]1Cc4ccc(O)c5c4[C@@]3(CCN1CC1CC1)[C@H]2O5`, the Potency is 35.5 µM (active).

`CCCn1c(C(=O)c2ccccc2OC)nc2ccccc21`: the “activity change, negative = inhibition” value was 1.9% (inactive).

Take `Cc1ncsc1CCCl`: the “activity change, negative = inhibition” value is 11.9% (inactive).

In the case of `O=P(OC1=CCCCC1)(c1ccccc1)c1ccccc1`, the “activity change, negative = inhibition” value is -7.03% (inactive).

Consider `O=C1NC(=O)N(c2ccc(F)cc2)C(=O)/C1=C/c1ccc2c(c1)CCCN2Cc1ccccc1`, for which the “activity change, negative = inhibition” value is -11.9% (inactive).

Turning to `O=C(NC1CCCCC1)N1Cc2cc(N3CCCCC3)ccc2-n2nncc2C1`, the “activity change, negative = inhibition” value was 2.55% (inactive).

For the compound `CC(=Cc1csc(C)n1)[C@@H]1C[C@H]2O[C@]2(C)CCC[C@H](C)[C@@H](O)[C@@H](C)C(=O)C(C)(C)[C@@H](O)CC(=O)O1`, the “activity change, negative = inhibition” value was -17.3% (inactive).

For the compound `CNC(=S)N/N=C1\C2CN3CCN(C2)CC1(c1ccccc1)C3`, the “activity change, negative = inhibition” value is 1.34% (inactive).

Regarding `CC(Cc1ccccc1)NCCC(c1ccccc1)c1ccccc1` (stereo not given), the Potency is 28.2 µM (active).

As to `Cc1cccc(Cn2cccc(C(=O)Nc3ccc4c(c3)OCCO4)c2=O)c1`, the “activity change, negative = inhibition” value was -24.9% (inactive).

Consider `COC1C(O)C(C)OC(OC2CCC3(C=O)C(CCC4C3CCC3(C)C(C5=CC(=O)OC5)CCC43O)C2)C1O` (stereo not given), for which the “activity change, negative = inhibition” value is -78.8% (inactive).

As for `COC(=O)C1=C(c2ccc(OCc3ccccc3)cc2)C[C@@H]2CC[C@H]1N2C(=O)NCc1cccc(F)c1`, the “activity change, negative = inhibition” value is -10.1% (inactive).

Consider `CC(Cc1ccccc1)NC=O` (stereo not given), for which the “activity change, negative = inhibition” value is 7.92% (inactive).

With `Oc1ccc2c3c1OC1[C@H](O)CC[C@@]4(O)[C@@H](C2)N(CC2CC2)CC[C@]314` (stereo not given in full), the Potency result was “inactive”.

For the compound `C[C@]12CC[C@H](O)C[C@H]1CC[C@@H]1C2CC[C@]2(C)[C@@H](C3=CC(=O)OC3)[C@@H](O)C[C@]12O` (stereo not given in full), the Potency was 2 µM (active).

In the case of `C[C@]12CCC3C(CC[C@H]4C[C@@H](O)CC[C@]34C)C1CC[C@@H]2O` (stereo not given in full), the “activity change, negative = inhibition” value was -11.2% (inactive).

Take `CCOC(=O)[C@]12Cc3ccccc3[C@H]1N(C1CCCCC1)C(=O)c1cc(OC)ccc12`: the Potency was 7.94 µM (active).

Take `O=S(=O)(O)C(F)(F)C(F)(F)C(F)(F)C(F)(F)F`: the “activity change, negative = inhibition” value is 3.26% [at 116 µM] (inactive).

Consider `COC(=O)CN(CCCl)P1(=O)OCCCN1CCCl` (stereo not given), for which the “activity change, negative = inhibition” value is 3.04% (inactive).

For `CC1=C(C(=O)O)N2C(=O)[C@@H](N)[C@H]2SC1`, the “activity change, negative = inhibition” value is 1.93% [at 25.6 µM] (inactive).

For the compound `CC(=O)NC(=O)NC(C)Cc1ccccc1` (stereo not given), the “activity change, negative = inhibition” value is 2.01% (inactive).

`CC(C)=C[C@@H]1[C@@H](C(=O)OCc2coc(Cc3ccccc3)c2)C1(C)C`: the “activity change, negative = inhibition” value was -1.03% (inactive).

Take `S=C(NCCc1ccccc1)N1Cc2cc(N3CCOCC3)ccc2-n2nncc2C1`: the “activity change, negative = inhibition” value is -12.2% (inactive).

`O=C(N/N=C/c1ccc([N+](=O)[O-])o1)c1cc([N+](=O)[O-])cc([N+](=O)[O-])c1O`: the “activity change, negative = inhibition” value was 4.24% (inactive).

Turning to `CCCCC1C(=O)NC(=O)N(C2CCCCC2)C1=O` (stereo not given), the “activity change, negative = inhibition” value was 10.8% (inactive).

For the compound `O=c1[nH]c2ccccc2n1C1CCN(C(c2ccccc2)c2nnnn2Cc2ccccc2)CC1` (stereo not given), the Potency is 25.1 µM (active).

For `O=C(O)COc1ccccc1/C=C1\C(=O)NC(=O)N(CCC2=CCCCC2)C1=O`, the “activity change, negative = inhibition” value is 6.1% (inactive).
